From PubChem BioAssay (NCATS)
The source made the active and inactive calls. Calls follow the shape of the dose curve; as a rule, active = well fitted activation curve with a large enough effect; inconclusive = small, poorly fitted or top-dose-only effect; inactive = flat fitted curve, though single readings scatter.

Assay: Confirmation and Secondary Assay for Modulators of Hemoglobin Beta Chain Splicing at IVS2 705 locus (AID 930)
Settings: HeLa EGFP-705 splicing reporter, GFP fluorescence, 48 h; series mostly up to 46.1 µM
Procedure, shortened: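 HeLa cells stably carrying EGFP interrupted by mutant beta-globin intron 2 (IVS2-705) treated 2 days at 37C with compound; 500 nM antisense PNA as control. Correct splicing read as total peak GFP intensity per well by laser-scanning cytometry.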

outcome, inactive:
COc1cc(OC)c2c(=O)c(-c3ccc4c(c3)OCO4)coc2c1
C=C1C(=O)OC2C[C@@]3(C)CCCC(C)C3=CC12 (stereo partly specified)
COc1ccc2c(c1)OC/C(=C/c1ccc(OC)c(OC)c1)C2=O
Nc1nc2c(ncn2C2OC(COC(=O)c3ccccc3)C(OC(=O)c3ccccc3)C2OC(=O)c2ccccc2)c(=O)[nH]1 (stereo unspecified)
CC(=O)c1c(O)cc(O)cc1O
COc1ccc(-c2cc(=O)c3ccccc3o2)cc1
COc1cc2c(cc1OC)-c1c(oc3cc(O)cc(O)c3c1=O)CO2
COc1ccc(-c2cc(=O)c3ccccc3o2)cc1OC
CC(=O)Oc1c(-c2ccccc2)oc2c(CC=C(C)C)c3c(c(OC(C)=O)c2c1=O)C=CC(C)(C)O3
CC(C)=CCc1c(O)cc2occ(-c3ccc4c(c3)OCO4)c(=O)c2c1O
C=C1C2CC[C@@]3(C)C(c4ccoc4)OC(=O)C[C@@]13OC1CC(OC(C)=O)C(C)(C)C(CC(=O)OC)[C@@]12C (stereo partly specified)
